Results reported in publication PMC4336329 (PLoS ONE, 2015).
The whole screen tested about 310,000 compounds, of which about 14,000 (4.5%) showed an effect of 50% or more. The effect is printed as a negative number. What follows is part of a selection rich in strong results, with near analogues and random picks from the rest.

What follows are compounds tested against human ether-à-go-go-related gene (hERG) potassium channel (human, UniProt Q12809) (assay: primary screen, population patch clamp on CHO cells stably expressing hERG; higher = less effect of the substance).
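Note: peak tail current of the secondary pulse compared with the same well before compound.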

Sequence of human ether-à-go-go-related gene (hERG) potassium channel (Q12809 whole entry, looked up): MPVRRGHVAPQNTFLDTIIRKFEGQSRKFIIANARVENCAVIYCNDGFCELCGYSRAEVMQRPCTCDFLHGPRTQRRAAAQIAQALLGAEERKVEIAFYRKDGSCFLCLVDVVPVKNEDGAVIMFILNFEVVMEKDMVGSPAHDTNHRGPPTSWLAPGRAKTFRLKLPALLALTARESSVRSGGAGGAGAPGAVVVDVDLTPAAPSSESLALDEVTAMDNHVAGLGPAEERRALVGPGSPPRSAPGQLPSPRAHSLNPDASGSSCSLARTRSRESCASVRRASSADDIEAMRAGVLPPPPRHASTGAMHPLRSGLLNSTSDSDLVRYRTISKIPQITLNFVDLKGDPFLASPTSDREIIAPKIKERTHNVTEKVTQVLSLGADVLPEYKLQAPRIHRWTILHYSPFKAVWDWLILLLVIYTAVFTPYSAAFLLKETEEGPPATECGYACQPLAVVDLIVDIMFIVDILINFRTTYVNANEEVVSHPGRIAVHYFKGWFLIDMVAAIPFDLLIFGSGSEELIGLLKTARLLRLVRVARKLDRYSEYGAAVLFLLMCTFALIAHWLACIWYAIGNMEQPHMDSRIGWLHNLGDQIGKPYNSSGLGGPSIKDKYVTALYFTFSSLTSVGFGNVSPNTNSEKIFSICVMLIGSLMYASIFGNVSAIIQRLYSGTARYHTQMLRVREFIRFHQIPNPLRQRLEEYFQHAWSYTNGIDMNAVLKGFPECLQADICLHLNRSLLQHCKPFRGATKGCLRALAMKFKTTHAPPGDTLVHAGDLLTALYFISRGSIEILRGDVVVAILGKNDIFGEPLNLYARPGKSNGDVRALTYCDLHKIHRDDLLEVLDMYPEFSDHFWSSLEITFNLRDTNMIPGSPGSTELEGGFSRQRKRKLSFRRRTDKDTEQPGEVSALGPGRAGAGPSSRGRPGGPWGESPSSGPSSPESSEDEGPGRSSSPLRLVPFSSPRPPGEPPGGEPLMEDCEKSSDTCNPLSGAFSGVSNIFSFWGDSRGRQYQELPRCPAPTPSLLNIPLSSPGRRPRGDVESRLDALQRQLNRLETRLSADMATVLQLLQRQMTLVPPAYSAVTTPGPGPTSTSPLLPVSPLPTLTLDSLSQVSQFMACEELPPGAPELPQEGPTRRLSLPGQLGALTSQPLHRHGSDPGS

Structure (SMILES) | hERG current change (%, negative = inhibition) at 10uM [%]
CCCn1c2ccccc2c2cnn(CC(=O)N(CC)CC)c(=O)c21 | -2.37
O=C(CSc1ccc(F)cc1)N1CCOCC1 | 16.2
Cc1cc(C)cc(OCC(=O)NNC(=O)CCN2C(=O)c3ccccc3C2=O)c1 | -14.8
COc1ccc(N2C(=O)CC(N3CCN(c4ccc(C(=O)c5cccnc5)cc4)CC3)C2=O)cc1 (centres unmarked) | -48.2
CC1(c2nnc(Cc3ccccc3)o2)CC(c2ccc(C#N)cc2)=NO1 (centres unmarked) | -62.3
COc1ccc(N2C(=O)CC(N3CCCCC3)C2=O)cc1 (centres unmarked) | 18.6
CCN1CCN(C(=O)Cn2ncc3c2-c2ccccc2OC3)CC1 | -10.1
CN(C)c1ccc(Nc2ncnc3ccc(Br)cc23)cc1 | 20.4
CCOc1ccc(CNS(=O)(=O)c2c(C)nc3sccn3c2=O)cc1OC | -66.1
CCN(CC)c1ccc(SS(=O)(=O)O)cc1 | 9.02
CCOc1ccc(N(CC(=O)NC2CCCC2)C(=O)CCCC(=O)Nc2ccccn2)cc1 | -10.8
COC(=O)Cc1csc(Nc2ccc(Cl)cc2)n1 | 7.01
COc1ccc(C(=O)NC(=S)NCc2cccnc2)cc1[N+](=O)[O-] | -12.3
CC(=O)Oc1c(C(=O)c2nnc(C)o2)c(=O)n(Cc2ccccc2)c2ccccc12 | 1.56
CC(C)CC1Nc2ccc(C(=O)NCCCN3CCCCC3C)cc2NC1=O (centres unmarked) | 3.4
Cc1ccc(C(=O)N2CCN(c3ccc([N+](=O)[O-])c(NCc4cccnc4)c3)CC2)cc1 | -59.4
CCOC(=O)c1c(C)[nH]c(C)c1C(=O)C(Cc1ccccc1)N(C)C.Cl (centres unmarked) | 4.71
CC(=O)c1ccc(N2CCN(c3ccc(S(=O)(=O)NCCN(C)C)cc3[N+](=O)[O-])CC2)cc1 | -23.2
Cn1c(=O)n(CCc2ccccc2)c(=O)c2c1nc1n2CCN1Cc1ccco1 | -55.5
Cc1cc(CN(C)C(=O)CC2C(=O)NCCN2Cc2ccc(F)c(F)c2)on1 (centres unmarked) | 31.1
CSC1=C(C#N)C(c2ccc(Cl)cc2)C2=C(CC(C)(C)CC2=O)N1 (centres unmarked) | -6.94
Cc1nc2ccccn2c1C(=O)CSc1ccc(Cl)cc1Cl | -4.24

Structure (SMILES) | hERG current change (%, negative = inhibition) at 10uM [%]
COc1cc(C(=O)NCC(c2cccs2)N2CCOCC2)cc(OC)c1OC (centres unmarked) | 11.5
CN(C(=O)C1CCCN(c2ncnc3c2nc2n3CCCCC2)C1)c1cccc(Cl)c1 (centres unmarked) | -45.9
O=C(CCc1ccccc1)Nc1ccc(NC(=O)C2CCCCC2)nc1 | 7.57
CN1CCC(OC(=O)c2ccccc2)CC1.Cl | 7.92
Cn1c2ccccc2c2c(C(=O)NCc3ccco3)cn(C3CCCCC3)c(=O)c21 | -33.4
O=C(Oc1c(Cl)cc(Cl)c2ccccc12)N1CCCC1 | -25.9
CC(C)C[C@H](NC(=O)NCCC1=CCCCC1)C(=O)O | -4.82
Cc1cccc(Cn2c(N(C)Cc3ccccc3)nc3c2c(=O)[nH]c(=O)n3C)c1 | -9.99
Oc1ccccc1N1CCN(c2nc(-c3cccs3)nc3ccccc23)CC1 | 5.52
COc1ccc(NC(=S)N(CCCN2CCC(C)CC2)Cc2cccs2)cc1 | -68.2
COc1ccc(CNc2nc3ccccc3n2CCN2CCCCC2)c(OC)c1 | -84.4
CCCN(Cc1ccco1)S(=O)(=O)c1ccc(OC)c(OC)c1 | 0.00658
CCc1ccc(C(=O)NNc2ccc(S(N)(=O)=O)cc2)cc1 | 9.05
CCC(=O)c1ccc(OCC(=O)N2CCN(S(=O)(=O)c3ccc(Cl)s3)CC2)cc1 | -4.53
CCN(CCCNC(=O)Cn1ncc2c([nH]c3ccc(C)cc32)c1=O)c1ccccc1 | 19
O=C(OCc1nnc(-c2ccccc2)o1)C1CC(=O)N(c2ccccc2)C1 (centres unmarked) | -21.5
N=c1c(S(=O)(=O)c2ccc(Cl)cc2)cc2c(=O)n3ccccc3nc2n1CC1CCCO1 (centres unmarked) | -13.3
Br.NS(=O)(=O)c1ccc(Nc2nc(-c3ccccc3)cs2)cc1 | -26
COc1ccc(C(CNC(=O)CNC(=O)c2cccc(Cl)c2)N2CCCC2)cc1 (centres unmarked) | -33.8
COc1ccc(C(C(=O)NC2CCCC2)N(C(=O)CNC(=O)c2ccco2)c2cccnc2)cc1 (centres unmarked) | 14.7
CCOC(=O)CN1C(=O)S/C(=C/c2ccco2)C1=O | 9.39
CCN1CCC[C@H]1CNC(=O)c1c(OC)ccc(Br)c1OC.Cl | -12.2

Structure (SMILES) | hERG current change (%, negative = inhibition) at 10uM [%]
Cc1ccccc1CC1(CO)CCCN(C(=O)c2ccccc2Cl)C1 (centres unmarked) | -81.5
OCC(O)C1OC(Nc2ccc(Br)cc2)C(O)C1O (centres unmarked) | 16.7
NS(=O)(=O)c1ccc(CCNC(=O)c2cc(-c3ccccc3)nc3ccccc23)cc1 | -10.4
Cc1ccc2c(c1)nnn2C1CCN(CC(=O)c2ccc(Cl)cc2)CC1 | -45.9
CC(C)n1c(CN2CCN(C(=O)c3ccco3)CC2)nc2c1c(=O)n(C)c(=O)n2C | -7.57
COc1cccc(SCC2CSc3nc4ccccc4c(=O)n32)c1 (centres unmarked) | -22.3
CC(=O)OC1c2c(ccc3ccc(=O)oc23)OC(C)(C)C1OC(=O)CC(C)C (centres unmarked) | -30.4
O=C(Cn1c(=O)n(Cc2ccc(F)cc2)c(=O)c2ccccc21)NCC1CCCO1 (centres unmarked) | -2.66
C=COCCn1c(-c2nonc2N)nc2ccccc21 | -3.07
Cc1ccc(F)cc1NC(=O)C12CC3CC(C1)CC(n1cnc([N+](=O)[O-])n1)(C3)C2 | -52.8
CCCCn1c(CCC)nc([N+](=O)[O-])c1Sc1ccc(Cl)cn1 | -53.2
O=C(NC(=S)N1CCN(c2ccc(Cl)cc2[N+](=O)[O-])CC1)c1cccs1 | -30
COCCCNCCCCOc1cccc(Br)c1.O=C(O)C(=O)O | -19.3
Fc1ccccc1CN1CCN(c2ncccn2)CC1 | 5.66
COc1ccc(Nc2cc(C(=O)NCCCN3CCOCC3)c3ccccc3n2)cc1 | -26.5
Cc1csc(SCC(=O)Nc2cccc3nsnc23)n1 | -14.8
O=C(CN1CCOCC1)Nc1ncc(Cc2cccc(Cl)c2)s1 | -43
COc1cccc(C(=O)Nc2ccccc2C(=O)NC2CC2)c1 | 0.677
N#Cc1ccc(C(=O)NC2CCCc3ccccc32)cc1 (centres unmarked) | -52.8
COc1cc2c(cc1OC)C(C)N(C(=O)Nc1cc(C)cc(C)c1)CC2 (centres unmarked) | 4.95
COc1cc(/C=C/C(=O)Nc2cc(S(=O)(=O)N3CCOCC3)ccc2N2CCCC2)cc(OC)c1OC | 24
CCNC(=S)N1CCCC(c2nc3ccc(C)cc3[nH]2)C1 (centres unmarked) | -2.45

Structure (SMILES) | hERG current change (%, negative = inhibition) at 10uM [%]
COc1cc(NC(=O)NCC2CCN(Cc3ccccc3F)CC2)cc(OC)c1 | -14.9
O=C(O)c1cc(NC(=O)c2cccc(C(=O)Nc3cc(C(=O)O)cc(C(=O)O)c3)c2)cc(C(=O)O)c1 | 15.8
COc1ccccc1NC(=O)CCN1C(=O)/C(=C/c2cc(OC)c(OC)c(OC)c2)SC1=S | 13.8
O=C(N/N=C/c1c[nH]c2ccccc12)C1CC1c1ccccc1 (centres unmarked) | -4.47
O=C(CCCCCn1c(=S)[nH]c2ccc(N3CCOCC3)cc2c1=O)NC1CCN(Cc2ccccc2)CC1 | -9.35
O=C(N/N=C/C=C\c1ccco1)c1cccnc1 | 8.4
Cc1cccc(-c2nn(-c3ccccc3)cc2C(=O)N2CCN(C3CCS(=O)(=O)C3)CC2)c1 (centres unmarked) | -36.6
COc1ccc(CN2CCN(Cc3cccc(Oc4ccccc4)c3)CC2)c(OC)c1OC.O=C(O)C(=O)O | -58
O=C(Nc1ccccc1Cl)NC1(C(=O)N2CCOCC2)CCCCC1 | 17.5
CCn1ncc(S(=O)(=O)N2CCN(c3cccc(OC)c3)CC2)c1C | 5.68
CC[n+]1c(/C=C2\C=C(C)CC(C)C2)sc2ccccc21.[I-] (centres unmarked) | 6.92
O=C(NCCCN1CCOCC1)c1cc(Cl)ccc1OCc1ccccc1 | -55.7
Cc1ccc(-c2noc(C3CCCN(C(=O)c4ccccc4Br)C3)n2)o1 (centres unmarked) | -42.6
Cc1ccc(S(=O)(=O)N2CCOCC2)cc1C(=O)N(C)CCOc1ccc(Cl)cc1 | -64
COc1ccc(CC2(CO)CCN(Cc3cnn(-c4ccccc4)c3)CC2)cc1 | -77.6
Cc1cccc(S(=O)(=O)NNC(=O)c2cc(-c3ccc(F)cc3)nc3ccccc23)c1 | 28.5
Cc1nc(N(C)Cc2ccccc2)c2c(C)c(C)sc2n1 | -14.8
CC1(C(=O)OCC(=O)Nc2cccc(S(=O)(=O)NC3=NCCCCC3)c2)CC1(Cl)Cl (centres unmarked) | 10.7
CC(NC(=O)NC1CCCCC1)c1ccccc1 (centres unmarked) | -3.12
O=C(CCc1nnc2ccc(NCc3ccccc3Cl)nn12)N1CCC2(CC1)OCCO2 | -67.7
